Source: PubChem (National Center for Advancing Translational Sciences (NCATS))
CtBP-E1A blk = inhibitors of CtBP/E1A interaction | AlphaScreen GST-E1A/His-CtBP binding, 1536-well; stronger effect = lower value | activity change, % (test concentration not listed) | hit rate 0.49% among 340,000 | AID 651724; in the data active means activity change below about -65%; inconclusive means mostly about -30% to -63%; further: on the % scale 0 is the no-effect control and ±100 the full control effect
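GST-E1A and His-tagged CtBP (125 nM each as 5X stock) were preincubated with pin-transferred compound for 2 h at 37 °C in the dark, then glutathione donor and nickel acceptor beads were added for 1 h before AlphaScreen reading.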
HP1b binding inh = HP1-beta chromodomain-methylated histone interaction inhibition. AlphaScreen HP1-beta / biotin-H3K9me3 peptide binding. Potency, µM (top dose mostly 114 µM), without a hit: at the highest dose activity change, negative = inhibition, usual class: inhibitors. hit rate 0.56% among 390,000. AID 540317; further: potency means the concentration at half of the fitted maximal effect; nearly all actives have a fitted effect of over 70% in size
Target sequence (P83916 whole entry, looked up): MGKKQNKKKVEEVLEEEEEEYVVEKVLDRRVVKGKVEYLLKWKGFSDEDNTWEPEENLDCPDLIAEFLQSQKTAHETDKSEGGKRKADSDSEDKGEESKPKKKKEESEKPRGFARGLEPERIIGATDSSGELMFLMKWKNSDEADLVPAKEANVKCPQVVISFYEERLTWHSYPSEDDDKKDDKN
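AlphaScreen: HP1-beta (50 nM) preformed 30 min with biotin-H3(1-18)K9me3 peptide (50 nM) in PBS pH 7.4, 0.01% Tween-20. Compound added for 30 min at RT, then streptavidin donor/nickel chelate acceptor beads (10 ug/mL) for 30 min.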
BAZ2B block = BAZ2B (human) inhibition | AlphaScreen BAZ2B-H3K14Ac peptide displacement | Potency, µM (highest dose often 114 µM), without a hit: at the highest dose activity change, negative = inhibition, usual class: inhibitors | hit rate 4.4% among 360,000; further: potency means the concentration at half of the fitted maximal effect; on the % scale 0 is the no-effect control and ±100 the full control effect; nearly all actives have a fitted effect of over 60% in size
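AlphaScreen displacement: compounds (up to 110uM) incubated 30 min at room temperature with a preformed 50 nM BAZ2B/50 nM biotinylated H3K14Ac peptide complex in PBS pH 7.4 with Tween-20. Donor and acceptor beads at 10 ug/mL final added, 20 min light-protected before reading.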
JMJD2A Tudor inh = blocks the human JMJD2A Tudor domain; O75164; AlphaScreen JMJD2A-Tudor / H3K4me3 peptide binding; Potency, µM (highest dose often 114 µM), for inactives: top-dose activity change, negative = inhibition, usual class: inhibitors; hit rate 4.4% among 390,000; further: potency means the concentration at half of the fitted maximal effect; on the % scale 0 is the no-effect control and ±100 the full control effect; nearly all actives have a fitted effect of over 50% in size
G9a inh = G9a (human) methyltransferase inhibition | Q96KQ7 | G9a H3K9 monomethylation, AlphaScreen, 2 h | Potency, µM (highest dose often 102 µM), for the others: at the highest dose activity, negative = inhibition, usual class: inhibitors | hit rate 8.8% among 350,000; further: potency means the concentration at half of the fitted maximal effect; on the % scale 0 is the no-effect control and ±100 the full control effect; nearly all actives have a fitted effect of over 75% in size
Target sequence (Q96KQ7 913-1193 limits assumed): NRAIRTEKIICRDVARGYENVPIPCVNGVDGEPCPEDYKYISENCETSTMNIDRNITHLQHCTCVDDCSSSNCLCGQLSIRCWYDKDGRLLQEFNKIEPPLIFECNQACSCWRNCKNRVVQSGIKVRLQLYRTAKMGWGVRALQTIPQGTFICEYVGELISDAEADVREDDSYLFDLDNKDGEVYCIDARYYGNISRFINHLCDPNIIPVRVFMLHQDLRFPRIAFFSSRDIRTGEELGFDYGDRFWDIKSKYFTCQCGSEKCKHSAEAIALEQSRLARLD
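Quantitative HTS format: methyltransferase activity on a biotin-tagged H3K9 peptide is measured by AlphaScreen, using a rabbit anti-monomethyl-H3K9 antibody with streptavidin donor and anti-IgG acceptor beads. Final levels are 20 nM enzyme, 500 nM peptide, 20 uM SAM; 2 h RT.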
Six1-Eya2 inh = Six1/Eya2 interaction inhibition; Q15475+O00167; AlphaScreen GST-Six1/His-Eya2 binding, biochemical; stronger effect = lower value; activity change, % (concentration not given with the values); hit rate 0.56% among 360,000; AID 651725; in the data active means activity change below about -65%; inconclusive means mostly about -30% to -63%; further: on the % scale 0 is the no-effect control and ±100 the full control effect
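Six1/Eya2 binding was read as AlphaScreen signal after compounds were pinned into GST-Six1 plus His-tagged Eya2 (5X stock 250/500 nM) in pH 8.0 Tris/NaCl/TCEP buffer, beads added, then incubated 1 h, 37 C, dark.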
* hit, by the source's call; u = inconclusive; x = no result given; [ ] = another dose, or the depositor's remark. Only some compounds are listed: those with a hit (about 10% of all), similar ones and a draw of the others. Unless noted, the call rests on the fitted dose curve; in most records, active means well fitted inhibition curve with a large enough effect; inconclusive means small, poorly fitted or top-dose-only effect; inactive means no such curve, though single readings can be large or run the other way.

SMILES	CtBP-E1A blk	HP1b binding inh	BAZ2B block	JMJD2A Tudor inh	G9a inh	Six1-Eya2 inh
Cc1ccsc1/C=C1/SC(N2CC(C)OC(C)C2)=NC1=O (stereo not drawn)	-7	9%	1%	-10%	45µM*	3
Cc1ccc(/C([O-])=C(/C(=S)NCc2ccccc2)[n+]2cccc(CO)c2)cc1[N+](=O)[O-]	-1	-6%	u	u	28µM*	-14
COc1ccc(/C=N/NC(=O)c2cc(-c3cccn3C)n[nH]2)cc1OC	u	u	50µM*	-12%[57.1 µM]	79µM*	u
O=C(CSc1n[nH]c(-c2ccncc2)n1)NC1CCS(=O)(=O)C1 (stereo not drawn)	3	49%	0%	89µM*	u	-1
Cc1ccc(CNC(=O)CC2Oc3ccc(Cl)cc3NC2=O)cc1 (stereo not drawn)	x	2%	-5%	-20%	-28%[59 µM]	x
CCOCCCn1c(=S)[nH]c2cc(C(=O)NCCc3ccc(OC)c(OC)c3)ccc2c1=O	1	53%	-1%	3%	x	2
O=C(CC(=O)c1cc(Cl)ccc1O)c1ccccc1	11	6%	-3%	-24%	8%[12.7 µM]	-5
CC(=O)Nc1cc(=O)c2cccnc2[nH]1	-14	2%	x	50µM*	x	u
CN(Cc1ccccc1)c1nc(-c2ccc(F)cc2)cc(C(F)(F)F)n1	x	295%	312%	280%	353%[59 µM]	x
Cc1ccc2c(c1)NCCO2	-5	10%	x	50µM*	u	-5
O=C(CSc1n[nH]c(-c2ccccc2O)n1)NC1CCCCC1	-3	u	-30%	-6%	22%	-5
CCOc1ccc(CN2CCC(=O)NC2=O)cc1	10	32%	-6%	6%	12%	1
CCCC(=O)Nc1ccc2c(c1)nc1n2CCOC1	-2	30%	5%	-7%	u	1
O=C(CCS(=O)CCC(=O)NCc1ccccc1)NCc1ccccc1	4	40%	-38%	-4%	50µM*	0
CCc1sc(Nc2cccc(Cl)c2C)nc1-c1cc2cccc(OC)c2oc1=O	x	18%	-12%	-24%	5%[59 µM]	x
CCOc1ccccc1N1CCN(C(=O)c2ccc3c(c2)OCO3)CC1	0	16%	-10%	-12%	20%	3
COc1ccc2[nH]c3c(c2c1)CCN1C(=O)N([C@@H](C)C(=O)NCc2ccco2)C(=O)[C@]31C	-7	12%	50µM*	-26%	1%	-7
CCOC(=O)N1CCN(C(=O)COC(=O)c2ccccc2NCCO)CC1	-8	7%	36%	3%	50µM*	2
O=S(=O)(c1ccc(Br)cc1)N1CCOCC1	x	13%	x	6%	x	x
Cc1ccn2c(Nc3c(C)cccc3C)c(-c3ccc(Cl)s3)nc2c1	x	u	5.6µM*	u	7.1µM*	x
CN1CCS/C1=C/C=C1/SC(=S)N(Cc2ccccc2)C1=O	-28	13µM*	10µM*	u	u	u
COc1ccc(/C=C2\CCC(C3CCCC3)C2=O)cc1 (stereo not drawn)	1	4%	13%	-4%	16%	18
CCCCN(CC)CCNC(=O)Cn1cnc2sc(C)c(S(=O)(=O)N3CCC(C)CC3)c2c1=O	-5	-18%	0%	-18%	7%	3
COc1ccccc1CN1CCN(C(=O)c2ccco2)CC1	-9	50µM*	u	1µM*	22µM*	14
Cc1ccc(NC(=O)c2ccc3c(O)c(S(=O)(=O)c4ccc(Cl)cc4)c(=O)[nH]c3c2)cc1	x	38%	-31%	-21%	-3%[59 µM]	x
COc1ccc(CCNCc2c(C(=O)O)c(C)n(Cc3cccc(Cl)c3)c2C)c(OC)c1OC	x	26%	-13%	-14%	-1%[59 µM]	x
COc1ccc(NC(=S)N2CCN(C(=O)c3ccco3)CC2)cc1	-12	9%	2%	-9%	26%	7
